Bioassay records as filed in PubChem BioAssay.
ALOX12 inh – inhibitors of human 12S-lipoxygenase ALOX12 | 1.1% of 580,000 active | AID 1671190 | P18054 | purified 12hLO, xylenol orange hydroperoxide absorbance | Potency, µM (series often up to 108 µM), hits mostly inhibitors
Target sequence (P18054 whole entry, looked up): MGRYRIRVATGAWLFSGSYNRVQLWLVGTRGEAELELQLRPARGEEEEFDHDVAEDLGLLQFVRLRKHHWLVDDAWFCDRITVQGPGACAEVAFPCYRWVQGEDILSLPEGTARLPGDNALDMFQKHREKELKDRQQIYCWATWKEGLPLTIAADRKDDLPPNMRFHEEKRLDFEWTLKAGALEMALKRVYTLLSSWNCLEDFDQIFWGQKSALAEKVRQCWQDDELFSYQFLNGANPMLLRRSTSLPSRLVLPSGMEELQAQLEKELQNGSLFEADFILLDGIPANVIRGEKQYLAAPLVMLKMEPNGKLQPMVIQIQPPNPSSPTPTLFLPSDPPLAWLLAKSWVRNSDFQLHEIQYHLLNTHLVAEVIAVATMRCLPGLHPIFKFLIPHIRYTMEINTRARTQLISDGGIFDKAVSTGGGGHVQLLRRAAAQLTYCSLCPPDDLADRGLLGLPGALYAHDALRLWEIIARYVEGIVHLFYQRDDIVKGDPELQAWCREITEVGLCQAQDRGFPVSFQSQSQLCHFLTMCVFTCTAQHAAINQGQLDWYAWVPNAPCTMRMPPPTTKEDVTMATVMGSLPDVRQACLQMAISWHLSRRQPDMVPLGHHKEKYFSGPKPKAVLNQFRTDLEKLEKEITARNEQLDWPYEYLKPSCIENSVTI
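Hydroperoxide product was detected by ferrous iron/xylenol orange as the 573 to 405 nm absorbance ratio. Arachidonic acid at 40 uM (final) was turned over for 30 min at room temperature by 150 nM human 12hLO, pH 7.0 Hepes buffer, after 15 min compound preincubation.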
TDP1 cell CPT – growth inhibition of DT40 Tdp1-/-;hTDP1 cells with camptothecin (screen for TDP1 inhibitors). chicken DT40 Tdp1-/-;hTDP1 cells + 20 nM CPT, ATP luminescence, 48 h. Potency, µM (top dose mostly 46.2 µM), actives largely listed as inhibitors. 12% of 420,000 active. AID 686979; also: nearly all actives have a fitted effect of over 55% in size
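Chicken DT40 Tdp1-/- cells stably complemented with human TDP1 were seeded at 400 cells/well in medium containing 20 nM camptothecin, exposed to pin-transferred compounds, and grown at 37 °C for at least 48 hr. Viability was read as ATP luminescence.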
HT1080-NT tox – kills 2HG-producing HT-1080-NT fibrosarcoma cells; HT-1080-NT fibrosarcoma viability, CellTiter-Glo ATP luminescence, 48 h; Potency, µM (top dose mostly 46.1 µM), most hits filed as cytotoxic; 1.6% of 360,000 active; AID 686970;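 also: NT is the 2HG producing partner of a matched IDH1 knockdown line; nearly all actives have a fitted effect of over 55% in size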
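HT-1080-NT fibrosarcoma cells (2HG-overproducing), 750 cells/well in RPMI with 5% FBS, dosed after 2 h and incubated 48 h at 37C. CellTiter-Glo luminescence normalized to DMSO and no-cell wells; concentration-response curves fitted and classed.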
DT40 TDP1 no CPT – qHTS for Inhibitors of human tyrosyl-DNA phosphodiesterase 1 (TDP1): qHTS in cells in absence of CPT; DT40 Tdp1-/- hTDP1 cells, no CPT, ATP luminescence, 48 h; Potency, µM (titrated, usually from 46.2 µM), usual class: inhibitors; 15% of 420,000 active; also: nearly all actives have a fitted effect of over 55% in size
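Luminescent ATP content (CellTiter-Glo) served as the growth readout. Knockout chicken DT40 cells expressing human TDP1 were exposed to compounds without camptothecin for a minimum 48 hr at 37 °C.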
HT1080 IDH1KD tx – kills HT-1080 cells with IDH1 knockdown. HT-1080 IDH1 knockdown viability, ATP luminescence, 48 h. Potency, µM (doses to about 46.1 µM), most hits filed as cytotoxic. 2% of 360,000 active
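In this qHTS, HT-1080 cells depleted of IDH1 are exposed for 48 h at 37 °C to compound titrations. Toxicity is scored from CellTiter-Glo luminescence, with DMSO as full viability and medium alone as none.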
IL1B secr inh – blocks inflammasome-driven IL-1 beta release | 4.7% of 360,000 active | activity change, % at 57.5 µM | THP-1 LPS/ATP IL-1B secretion, AlphaLISA, 16 h; active compounds read low | AID 743279; in the data active = activity change below about -50%; inconclusive = mostly about -30% to -49%
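THP-1 cells pretreated 1 hr with compounds (up to 57.5 uM final), then stimulated with LPS (250 ng/mL final) plus ATP (1.25 mM final); secreted IL-1B measured by AlphaLISA after 16 hr, decreased signal indicating inhibition.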
A number is an active result; - = inactive; ? = inconclusive; . = no result given; ! = not confirmed by another sample; [ ] = another dose, or the depositor's remark. This excerpt belongs to a sample that is enriched for hits. Unless noted, calls follow the shape of the dose curve; as a rule, active = well fitted curve in the direction sought with a large enough effect; inconclusive = small, poorly fitted or top-dose-only effect, or another doubt; inactive = no such curve, though single readings can be large; an effect the other way counts as inactive or inconclusive.

SMILES	ALOX12 inh	TDP1 cell CPT	HT1080-NT tox	DT40 TDP1 no CPT	HT1080 IDH1KD tx	IL1B secr inh
O=C(c1ccco1)N1CCN(CC(O)Cn2c3ccccc3c3ccccc32)CC1 (stereo not given)	-	18µM	-	?	?	-
COC(=O)c1cnc(Oc2ccc(NC(=O)NC(=O)c3ccccc3Cl)cc2)cc1C(F)(F)F	-	?	-	4.11µM	-	-
O=C(c1cccc(C(F)(F)F)c1)c1c[nH]c(C(=O)NCCCN2CCOCC2)c1	-	-	-	-	-	-
Cc1cc(C)c(OCC(=O)N(Cc2ccc(N(C)C)cc2)Cc2ccco2)c(C)c1	-	12µM	.	7.3µM	.	.
CCc1cccc(NC(=O)CN(C)S(=O)(=O)c2cccc3cccnc23)c1	-	16µM	-	16µM	-	-
O=S(=O)(c1ccc(F)cc1)c1nc(-c2ccccc2F)oc1N1CCCCC1	-	?	-	?	-	-
COc1ccccc1-c1cncnc1Nc1ccc(F)cc1	?	-	.	-	.	.
CCN1C(=O)[C@H]2[C@@H](c3ccc(-c4cc(C(C)=O)cs4)cc3)N[C@@](Cc3ccccc3)(C(=O)OC)[C@H]2C1=O	-	?	-	?	-	-
Cc1cc(CN2CCCC(N3CCc4ccccc4C3)C2)cc(C)c1O (stereo not given)	-	13µM	-	?	-	-
Cc1ccc(S(=O)(=O)N(C)c2ccc3c(c2)C(=O)c2ccccc2-3)cc1	-	16.4µM	-	?	-	-
COc1cc(C(=O)NCCOc2cc(C)cc(C)c2)c(Br)c(OC)c1OC	-	16µM	?	?	-[9.24 µM]	-
CCC(=O)Nc1cccc(C(=O)/C=C/c2cc(Br)ccc2OC)c1	-	2.9µM	8.2µM	4.1µM	8.2µM	-105
O=C(NCC1CC1)C1Cc2c(-c3ccc(Cl)cc3)ccnc2O1 (stereo not given)	-	?	-	?	-	-
COCCn1c(C)cc(C(=O)COC(=O)Cc2n[nH]c(=O)c3ccccc23)c1C	?	?	-	21µM	-	-
COc1ccc(CNC(=O)Cn2c(SCC(=O)Nc3ccc(OC)cc3)nc3ccccc32)cc1	-	?	.	?	.	.
COc1cccc(-c2nc(NC(C)C)c3ccccc3n2)c1O	?	?	?	21µM	?	?
Cc1cc(C)c(NS(=O)(=O)c2ccc(N3C(=O)CCS3(=O)=O)cc2)c(Cl)c1	-	.	.	.	.	.
COc1ccc(NC(=O)CCc2c(C)nn(-c3ccc(N4CCOCC4)nn3)c2C)cc1Cl	-	-	.	?	.	.
Cc1ccc(NC(=O)Nc2ccc3c(c2)N(C)C(=O)c2ccccc2S3)c(C)c1	-	?	.	?	.	.
COCCN1CC(C(=O)N2CCN(c3ncccc3C#N)CC2)CCC1=O (stereo not given)	-	.	.	.	.	.
CCc1ccc(S(=O)(=O)c2nnn3c2nc(NC2CCCC2)c2sccc23)cc1	-	23.1µM	.	?	.	.
CC[C@@H](NCCCn1ccc(NC(=O)OCc2ccccc2)nc1=O)c1ccccc1	-	?	-	16µM	-	-
Cc1ccc(-c2csc(NC(=O)C3=NN(c4ccccc4)C(=O)CC3)n2)cc1	-	?	?	?	-	-
Cc1nc(-c2ccc(C)c(S(=O)(=O)N3CCCCC3)c2)cs1	-	.	.	.	.	.
O=C(OCc1cccc(Cl)c1)c1cc(S(=O)(=O)N2CCCCC2)ccc1N1CCOCC1	-	16µM	-	29µM	-	-
SMILES	ALOX12 inh	TDP1 cell CPT	HT1080-NT tox	DT40 TDP1 no CPT	HT1080 IDH1KD tx	IL1B secr inh
COc1ccc2oc(C(=O)N3CCN(c4ncccn4)CC3)c(C)c2c1	-	-	-	-	-	-
CCCn1nc(NC(=O)COC)c2cc3cccc(C)c3nc21	-	?	-	16µM	-	-
Cc1cc(Cl)cc(Cl)c1OCCOc1cccc2cccnc12	-	23µM	?	?	?	-
CNC(=O)CCn1ncc2cc(OCc3ccccc3-c3ccc(F)cc3C)ccc21	63.1µM	.	.	.	.	.
CCCNC(=O)N1CCC(OCCOc2cccnc2)CC1	-	.	.	.	.	.
COc1cccc(CNC(=O)N2CCc3c(sc4c3CCCC4)C2c2ccc(F)cc2)c1 (stereo not given)	-	?	.	14.6µM	.	.
COc1ccc(F)cc1-c1ccc(COc2ccc3c(cnn3CCC(=O)O)c2)cc1	35.5µM	.	.	.	.	.
